Assay results taken from PubChem BioAssay (NCATS).
Values joined by “and” are separate entries in the source; they are usually repeats but may differ in a detail not shown here. Equal values may be shown once. Active and inactive are the calls of the source. Calls come from the whole dose curve.

Target: Catechol O-methyltransferase (Homo sapiens) (UniProt P21964)
Experiment: Confirmatory Screen for Target Class Profiling of Small Molecule Inhibitors of Methyltransferases (AID 1745852); for activity change, negative = inhibition: % is set by controls: 0 for no effect and ±100 for the full control effect
Settings: MTase-Glo luminescence, SAH detection, recombinant enzyme; measured here: COMT max response; stronger effect = lower value
Potency is the fitted concentration of half-maximal effect.

Chain of Catechol O-methyltransferase (Homo sapiens) (P21964 whole entry, looked up): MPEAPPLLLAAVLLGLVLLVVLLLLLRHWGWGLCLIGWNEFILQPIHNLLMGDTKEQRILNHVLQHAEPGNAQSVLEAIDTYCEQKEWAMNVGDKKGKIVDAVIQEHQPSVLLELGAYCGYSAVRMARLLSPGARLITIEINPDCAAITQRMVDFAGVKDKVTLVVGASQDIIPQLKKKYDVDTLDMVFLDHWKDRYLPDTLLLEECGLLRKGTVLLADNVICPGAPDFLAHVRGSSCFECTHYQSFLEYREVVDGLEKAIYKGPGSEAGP

| Compound | activity |
| --- | --- |
| C=C[C@](C)(CC/C=C(\C)C(=O)O)O[C@@H]1OC[C@H](O)[C@H](O)[C@H]1O | -82.9% |
| CC1=CC(=O)CC(C)(C)C1(O)CCC(C)O (stereo unspecified) | -75.7% |
| CCc1nc(C(N)=O)c(Nc2ccc(N3CCC(N4CCN(C)CC4)CC3)c(OC)c2)nc1NC1CCOCC1 | -34.5% |
| COc1cc(C2Oc3c(OC)cc(CCCO[C@@H]4O[C@H](CO)[C@@H](O)[C@H](O)[C@H]4O)cc3C2CO)ccc1O (stereo partly specified) | -72% |
| CC1(C)CCC2(C(=O)OC3OC(COC4OC(CO)C(O)C(O)C4O)C(O)C(O)C3O)CCC3(C)C(=CCC4C5(C)CCC(O)C(C)(C(=O)O)C5CCC43C)C2C1O (stereo unspecified) | -59.6% |
| Cc1[nH]cnc1C1CCN(c2nc3cccc4c3n2CCC4=O)CC1 | 1.4% |
| NS(=O)(=O)OC[C@@H]1C[C@@H](n2ccc3c(N[C@H]4CCc5ccccc54)ncnc32)C[C@@H]1O | -6.43% and -2.13% |
| CC(=O)NCCCCn1c2c(c3ccccc31)C(=O)NCC2 | -9.83% |
| O=C(O)c1cc(O)c2cccc(O)c2c1O[C@@H]1O[C@H](CO)[C@@H](O)[C@H](O)[C@H]1O | -4.06% |
| O=C(O[C@@H]1O[C@H](CO)[C@@H](O)[C@H](O)[C@H]1O)c1c(O)cc(O)cc1/C=C/c1ccccc1 | -66.4% |
| CC(C)(O)C1CC=C(C(=O)OCC2OC(Oc3c(O)cc(C(=O)O)cc3O)C(O)C(O)C2O)CC1 (stereo unspecified) | -71.8% |
| C=C(C)[C@H]1C[C@@H](O)C(=C)CC[C@@H](O)C(=C)[C@@H](O)C1 | -67% |
| COC(=O)C1=CO[C@@H](O[C@@H]2O[C@H](COC(=O)/C=C/c3cc(OC)c(O)c(OC)c3)[C@@H](O)[C@H](O)[C@H]2O)[C@@H]2C(CO)=CC[C@H]12 | -58.2% |
| COc1cc(/C=C/c2cc(O)cc(O[C@@H]3O[C@H](CO)[C@@H](O)[C@H](O)[C@H]3O)c2)ccc1O | -45% |
| CC1CC(=O)C2=C(O1)OC1(C)CCC3C(C)(C)C=CC(=O)C3(C)C1C2 (stereo unspecified) | -45.9% |
| CC1=CC(=O)CC(C)(C)C1CCC(C)OC1OC(COC(=O)c2cc(O)c(O)c(O)c2)C(O)C(O)C1O (stereo unspecified) | -58.9% |
| CC(CCC1C(C(=O)O)=CC(=O)CC1(C)C)O[C@@H]1O[C@H](CO)[C@@H](O)[C@H](O)[C@H]1O (stereo partly specified) | -82.7% |
| COc1ccc(/C=C/C(=O)O[C@@H]2[C@@H](OC(C)=O)[C@@H](OC(C)=O)[C@H](O[C@H]3[C@@H]4C=CO[C@@H](O[C@@H]5O[C@H](CO)[C@@H](O)[C@H](O)[C@H]5O)[C@@H]4[C@@]4(CO)O[C@@H]34)O[C@H]2C)cc1O | -68.6% |

Target: Guanidinoacetate N-methyltransferase (Homo sapiens) (UniProt Q14353)
Experiment: as above
Settings: MTase-Glo luminescence, SAH detection, recombinant enzyme; activity change, negative = inhibition: at 57.3 µM (top of the series) unless noted; series mostly up to 57.3 µM

| Compound | activity change, negative = inhibition | Potency |
| --- | --- | --- |
| C=C[C@](C)(CC/C=C(\C)C(=O)O)O[C@@H]1OC[C@H](O)[C@H](O)[C@H]1O | -1.98% | – |
| CC1=CC(=O)CC(C)(C)C1(O)CCC(C)O (stereo unspecified) | 2.94% | – |
| CCc1nc(C(N)=O)c(Nc2ccc(N3CCC(N4CCN(C)CC4)CC3)c(OC)c2)nc1NC1CCOCC1 | – | 26.6 µM (active) |
| COc1cc(C2Oc3c(OC)cc(CCCO[C@@H]4O[C@H](CO)[C@@H](O)[C@H](O)[C@H]4O)cc3C2CO)ccc1O (stereo partly specified) | 2.87% [at 29.8 µM] | – |
| CC1(C)CCC2(C(=O)OC3OC(COC4OC(CO)C(O)C(O)C4O)C(O)C(O)C3O)CCC3(C)C(=CCC4C5(C)CCC(O)C(C)(C(=O)O)C5CCC43C)C2C1O (stereo unspecified) | 2.03% [at 19.1 µM] | – |
| Cc1[nH]cnc1C1CCN(c2nc3cccc4c3n2CCC4=O)CC1 | 0.0241% | – |
| NS(=O)(=O)OC[C@@H]1C[C@@H](n2ccc3c(N[C@H]4CCc5ccccc54)ncnc32)C[C@@H]1O | -2.34% and 2.95% | – |
| CC(=O)NCCCCn1c2c(c3ccccc31)C(=O)NCC2 | -8.34% | – |
| O=C(O)c1cc(O)c2cccc(O)c2c1O[C@@H]1O[C@H](CO)[C@@H](O)[C@H](O)[C@H]1O | – | 29.8 µM (active) |
| O=C(O[C@@H]1O[C@H](CO)[C@@H](O)[C@H](O)[C@H]1O)c1c(O)cc(O)cc1/C=C/c1ccccc1 | 2.61% [at 29.8 µM] | – |
| CC(C)(O)C1CC=C(C(=O)OCC2OC(Oc3c(O)cc(C(=O)O)cc3O)C(O)C(O)C2O)CC1 (stereo unspecified) | -3.66% [at 29.8 µM] | – |
| C=C(C)[C@H]1C[C@@H](O)C(=C)CC[C@@H](O)C(=C)[C@@H](O)C1 | 0% | – |
| COC(=O)C1=CO[C@@H](O[C@@H]2O[C@H](COC(=O)/C=C/c3cc(OC)c(O)c(OC)c3)[C@@H](O)[C@H](O)[C@H]2O)[C@@H]2C(CO)=CC[C@H]12 | -6.4% [at 19.1 µM] | – |
| COc1cc(/C=C/c2cc(O)cc(O[C@@H]3O[C@H](CO)[C@@H](O)[C@H](O)[C@H]3O)c2)ccc1O | 0.569% [at 29.8 µM] | – |
| CC1CC(=O)C2=C(O1)OC1(C)CCC3C(C)(C)C=CC(=O)C3(C)C1C2 (stereo unspecified) | -4.08% | – |
| CC1=CC(=O)CC(C)(C)C1CCC(C)OC1OC(COC(=O)c2cc(O)c(O)c(O)c2)C(O)C(O)C1O (stereo unspecified) | 0% [at 29.8 µM] | – |
| CC(CCC1C(C(=O)O)=CC(=O)CC1(C)C)O[C@@H]1O[C@H](CO)[C@@H](O)[C@H](O)[C@H]1O (stereo partly specified) | -6.33% | – |
| COc1ccc(/C=C/C(=O)O[C@@H]2[C@@H](OC(C)=O)[C@@H](OC(C)=O)[C@H](O[C@H]3[C@@H]4C=CO[C@@H](O[C@@H]5O[C@H](CO)[C@@H](O)[C@H](O)[C@H]5O)[C@@H]4[C@@]4(CO)O[C@@H]34)O[C@H]2C)cc1O | -5.06% [at 19.1 µM] | – |
